Source: PubChem BioAssay (Broad Institute)
SIRT5 block: SIRT5 desuccinylase inhibitors, primary screen, biochemical, fluorescence imaging, single point, set 5. NAD-dependent protein deacylase sirtuin-5, mitochondrial (Homo sapiens), Q9NXA8. 1.1% of 330,000 active. Purified SirT5, succinyl-peptide AMC, trypsin-coupled fluorescence. inhibition, % at 15 µM; in the data active = inhibition above about 15%
Target sequence (Q9NXA8 whole entry, looked up): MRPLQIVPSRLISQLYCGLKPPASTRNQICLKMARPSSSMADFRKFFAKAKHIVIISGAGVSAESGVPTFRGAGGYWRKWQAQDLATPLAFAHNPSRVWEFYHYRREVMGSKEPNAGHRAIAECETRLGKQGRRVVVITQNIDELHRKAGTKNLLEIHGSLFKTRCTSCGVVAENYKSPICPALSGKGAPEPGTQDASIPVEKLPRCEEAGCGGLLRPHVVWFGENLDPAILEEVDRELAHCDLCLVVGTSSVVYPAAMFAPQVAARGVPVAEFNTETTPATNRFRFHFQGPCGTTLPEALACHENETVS
ARNT TACC3 PPI: disruptors of ARNT/TACC3 protein interaction, primary screen, biochemical, AlphaScreen, single concentration; Transforming acidic coiled-coil-containing protein 3 (Homo sapiens), Q9Y6A5; AlphaScreen His-ARNT PAS-B/GST-TACC3 binding, luminescence; TACC3 fragment carries E629A point mutation; inhibition, % at 9.99 µM; 0.66% of 390,000 active; AID 623870, 2012;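 active = mean inhibition of replicates at least 50% and at least half of replicates each reaching 50%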;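 note: 0% = complete ARNT plus TACC3 wells and 100% = ARNT alone without TACC3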
Casp6 inh: human caspase-6 inhibitors, primary screen, biochemical, VEID-R110 fluorescence, single point, set 2; P55212; purified caspase-6, Z-VEID-R110 cleavage fluorescence; inhibition, % at 12.5 µM; 0.53% of 350,000 active;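 active = mean inhibition across replicates at least about 35%, with every replicate also reaching that limit, limit read from the data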;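 note: 0% = median of neutral control wells and 100% = no fluorescence left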
Target sequence (P55212 24-179 limits assumed): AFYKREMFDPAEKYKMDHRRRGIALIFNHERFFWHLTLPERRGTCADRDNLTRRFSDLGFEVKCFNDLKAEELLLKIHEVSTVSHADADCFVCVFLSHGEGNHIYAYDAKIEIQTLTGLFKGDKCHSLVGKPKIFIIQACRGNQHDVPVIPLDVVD
Target sequence (P55212 194-293 limits assumed): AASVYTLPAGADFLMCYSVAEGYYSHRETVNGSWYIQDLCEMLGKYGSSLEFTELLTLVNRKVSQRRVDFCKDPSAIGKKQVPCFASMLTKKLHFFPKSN
NSD2 HMT inh: NSD2 histone methyltransferase inhibitors, primary screen, biochemical, AlphaScreen, single concentration, set 2 | AID 743445, 2014 | Histone-lysine N-methyltransferase NSD2 (Homo sapiens), O96028 | inhibition, % at 12.5 µM | 0.54% of 310,000 active | NSD2 peptide methylation, 120 min; in the data active = inhibition above about 50%
PfHsp90 set2: growth inhibition of PfHsp90-expressing yeast, primary screen, antimalarial PfHsp90 inhibitor project, S. cerevisiae, BacTiter-Glo luminescence, single point, set 2; BacTiter-Glo ATP, 48 h; yeast lacking PDR1 and PDR3 efflux regulators; inhibition, % at 9.4 µM; 0.32% of 310,000 active;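 active = every replicate shows inhibition above about 80%, whatever the replicate mean, limit read from the data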;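 note: 0% = DMSO neutral controls and 100% = 20 µM radicicol positive controls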
Alpha artifact: AlphaScreen signal interference with preloaded methylated product, dose response, artefact control for NSD2 inhibitor project, biochemical, cherry-picked samples. shares compounds with NSD2 HMT inh. AlphaScreen artifact counterscreen, preloaded methylated H4 peptide. AC35, µM (top dose mostly 10 µM), for the others: top-dose activity change, negative = signal loss. 9.4% of 1,500 active; call rule not given here
* = called active by the depositor; · = not tested or not shown. An excerpt weighted towards active compounds, which were near 2.1% of everything screened.

SMILES	SIRT5 block	ARNT TACC3 PPI	Casp6 inh	NSD2 HMT inh	PfHsp90 set2	Alpha artifact
Oc1ccc(/C=N/N=C(c2ccccc2)c2ccccc2)c(O)c1O	·	22	·	76*	4	4.2µM*
O=C(CN1CCC(C(=O)c2ccc3c(c2)OCCO3)CC1)NCc1ccccc1	0	·	3	65*	6	1%
CC(C(=O)O)N1C(=O)/C(=C/C=C/c2ccco2)SC1=S (stereo unspecified)	·	7	·	176*	2	4.3µM*
CCc1nnc(NC(=O)c2ccc(COc3ccc(C)cc3)o2)s1	·	-5	·	-6	7	·
CC1=NN(c2ccc(C(=O)O)c(N)c2)C(=O)C1	23*	47*	26	130*	15	-6%
c1ccc(CNCCC(Cc2ccccc2)c2ccco2)cc1 (stereo unspecified)	1	4	-3	2	11	·
COc1cccc(/C=C2\SC(=S)N(C(C(=O)O)c3ccccc3)C2=O)c1OC (stereo unspecified)	5	1	4	3	-4	·
CCn1c(C)cc(=S)c2ccccc21	·	29	·	104*	4	-18%
COc1cc(/C=C2\C(=O)ON=C2c2ccc(Cl)cc2)ccc1O	7	·	4	61*	·	-4%
CCOc1ccc(NC(=O)CN(C)C(=O)c2cc(-c3ccncc3)nc3ccccc23)cc1OCC	-2	3	1	2	-52	·
CCOC(=O)c1c(NC(=O)COC)sc2c1CCCC2	·	-4	·	57*	·	0%
COc1ccc(OCC(=O)NNc2c3ccccc3nc3ccccc23)cc1	·	11	·	61*	-3	3%
CC(=O)Nc1ccc(S(=O)(=O)NCCSCc2ccc(Cl)cc2Cl)cc1	·	-3	·	50*	-24	0%
C[C@@H]1CN([C@H](C)CO)C(=O)c2ccccc2-c2ccccc2CO[C@@H]1CN(C)Cc1ccc(Cl)c(Cl)c1	2	·	1	·	·	·
COc1cc(CCNC2=CC(=O)c3ncccc3C2=O)ccc1O	9	37*	91*	128*	-9	-3%
CO[C@H]1CN(C)C(=O)c2cc(NS(=O)(=O)c3ccccc3)ccc2OC[C@@H](C)N(Cc2nccs2)C[C@H]1C	-3	-3	1	·	·	·
CS(=O)(=O)c1ccccc1-c1nnc(NC(=O)c2ccc(S(=O)(=O)N3CCCC3)cc2)o1	0	29	3	6	-2	·
CCOc1ccccc1Nc1nc(N)nc(CSc2nccc(C)n2)n1	·	3	·	0	15	·
O=C1CCCC(O)=C1N=Nc1ccc(C(=O)O)cc1	33*	4	38*	96*	9	0%
CN1C(=O)c2cc(NS(C)(=O)=O)ccc2OC[C@@H]2O[C@@H](CC(=O)O)CC[C@@H]21	1	-11	-6	·	·	·
CCN(CC)CCNC(=O)c1ccc(CS(=O)(=O)c2ccccc2C)o1	-6	-3	-11	51*	-4	-2%
O=C(CC(=O)Nc1ccc(Cl)cc1)N/N=C\c1cccc(F)c1	-1	-5	-1	113*	-1	2%
CCCC#Cc1cnc2c(c1)C(=O)N([C@H](C)CO)C[C@H](C)[C@H](CN(C)C(=O)Nc1c(C)noc1C)O2	-1	-3	0	·	·	·
O=C(O)c1cccc(-n2cccc2/C=C\[N+](=O)[O-])c1	4	3	·	69*	·	-2%
Cc1c(C)n(Cc2ccccc2)c2ccc(C(=O)OCCCN(C)C)cc12	-3	11	-22	90*	-22	-11%
SMILES	SIRT5 block	ARNT TACC3 PPI	Casp6 inh	NSD2 HMT inh	PfHsp90 set2	Alpha artifact
O=C(CCc1nnc(CCCCc2ccccc2)o1)NC1CCCC1	-2	0	-5	83*	-11	-5%
C[C@H](CO)N1C[C@H](C)[C@H](CN(C)Cc2ccc(Oc3ccccc3)cc2)Oc2ccc(NC(=O)Nc3cccc4ccccc34)cc2CC1=O	-5	-3	-3	·	7	·
Cc1c(Br)c(=O)oc2c(Br)c(O)c(O)cc12	5	5	47*	111*	-37	-15%
C[C@H](CO)N1C[C@H](C)[C@H](CN(C)CC2CC2)Oc2c(NS(C)(=O)=O)cccc2C1=O	4	-5	0	·	·	·
O=C(Nc1cc(Cl)ccc1-n1cncn1)c1cccs1	-2	1	-4	68*	11	-1%
O=C(C[C@@H]1CC[C@H]2[C@@H](COC[C@H](O)CN2CC2CCCC2)O1)NCC1CC1	-2	·	1	·	·	·
CO[C@H]1CN(C)C(=O)c2ccc(NC(=O)Cc3ccccc3)cc2OC[C@H](C)N(CC2CC2)C[C@@H]1C	3	·	-3	·	·	·
O=C(O)c1ccc2c(c1)C(=O)N(c1cccc(C(=O)/C=C/c3ccccc3)c1)C2=O	-1	1	12	89*	-11	-2%
COc1ccccc1S(=O)(=O)N[C@H]1CC[C@@H](CCNC(=O)C2CCCCC2)O[C@H]1CO	3	7	2	·	·	·
CCN1[C@H](C(=O)NCCCN(C)C)[C@@H](CO)[C@@H]2Cn3c(ccc(C4=CCCC4)c3=O)[C@@H]21	-4	·	1	·	·	·
O=C(C1CCOCC1)N1CC[C@H]2[C@H](CO)Nc3ccc(Br)cc3[C@H]21	3	4	1	·	·	·
COc1ccc(-n2c3nc4ccccc4nc3c3c(=N)oc(C)nc32)cc1	·	23	·	115*	16	3%
COCC(=O)N1C[C@@H]2[C@H](c3ccccc31)[C@@H](CO)N2C(=O)C1CCCCC1	-5	-3	1	·	·	·
C=CCN1CCN(C(c2cccc(OC)c2OC)c2nnnn2CCC(C)C)CC1 (stereo unspecified)	1	-7	-3	98*	-25	-4%
CC=Cc1ccc2n(c1=O)C[C@H]1[C@H](CO)[C@@H](C(=O)Nc3ccccc3)N(CC3CC3)[C@@H]21 (mixture of isomers)	1	10	1	·	·	·
C[C@@H]1CN([C@@H](C)CO)C(=O)c2cc(NC(=O)Nc3cccc4ccccc34)ccc2O[C@@H](C)CCCCO[C@H]1CN(C)S(=O)(=O)c1ccc(F)cc1	1	·	2	·	·	·
CC1Oc2ccc(C#N)cc2N(Cc2cccc(F)c2)C1=O (stereo unspecified)	-6	·	-1	55*	·	-1%
